PubChem BioAssay (NCATS)
Records with an inconclusive call do not appear. Activity calls are given as the source filed them. Calls come from the whole dose curve; as a rule, active = well fitted inhibition curve with a large enough effect; inconclusive = small, poorly fitted or top-dose-only effect, or effect the other way; inactive = flat fitted curve, though single readings scatter.

Experiment: qHTS for Inhibitors of Plasmodium falciparum (CP250) proliferation (AID 504320)
Settings: P. falciparum CP250 in erythrocytes, SYBR Green DNA, 72 h; series mostly up to 6.7 µM
Outline: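 Parasite growth measured as SYBR Green DNA fluorescence (ex 485, em 535 nm) after overnight lysis following 72 h culture at 37 °C, 0.3% parasitemia, 2.5% hematocrit. Values normalized against DMSO and 0.29 uM artemisinin controls, with plate-stack correction.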

Potency, inactive:
CCN(CCNC(=O)[C@H]1C=C(OC)C(=O)C[C@H](c2ccccc2)[C@@H]1C)C(C)=O
CCCCCCCc1cc2ccccc2c(=O)o1
CC1(OC(=O)C2CCCC2)C(=O)C=C2C=C(c3ccsc3)N(Cc3ccc4c(c3)OCO4)C=C2C1=O (stereo unspecified)
CCCNC(=O)OC[C@H]1O[C@H](CCON=C(C)CCC(=O)OC[C@H]2O[C@H](C#Cc3ccccc3)C=C[C@H]2Oc2ccc(C)cc2)C=C[C@H]1Oc1ccc(OC)cc1
COC(=O)C1=C[C@H]([C@@H](C)[C@H](OC)c2ccccc2Br)[C@H]2c3ccccc3O[C@@H]12
C=CCNC(=O)N1CCc2nc(-c3ccc(OC)cc3C)c3c(c2C1)CO[C@@H](c1ccccc1)C3
